# Bioassay records (PubChem)
# Pf growth 48h: inhibits P. falciparum growth in the first generation, 48 h. hit rate 5.9% among 310,000. Potency, µM (doses to about 28.7 µM), inactives show top-dose activity change, negative = inhibition, usual class: inhibitors. P. falciparum luciferase growth in erythrocytes, 48 h. AID 504832; also: % is scaled to controls: 0 for no effect and ±100 for the full control effect
#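 Growth was read as firefly luciferase luminescence after a 48 h, 37 C, 5% CO2 exposure of compounds to reporter-bearing P. falciparum cultures (0.1% parasitemia, 2% hematocrit final) in Albumax-supplemented RPMI 1640.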
# Pf growth 96h: P. falciparum growth inhibition at 96 hours. AID 504834. hit rate 6.9% among 320,000. Potency, µM (doses to about 28.7 µM), inactives show top-dose activity change, negative = inhibition, usual class: inhibitors. P. falciparum luciferase reporter growth, 96 h; also: % is scaled to controls: 0 for no effect and ±100 for the full control effect
#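 Compounds incubated with erythrocytes infected by luciferase-expressing P. falciparum (2% hematocrit, 0.05% parasitemia final) for 96 hours, 37 C in 5% CO2. Growth inhibition scored as decreased luciferase luminescence.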
# Sm TGR inh: blocks Schistosoma mansoni thioredoxin glutathione reductase; purified TGR, DTNB reduction, TNB absorbance 405 nm; Potency, µM (highest dose often 114 µM), for the others: at the top dose activity change, negative = inhibition, hits mostly inhibitors; hit rate 3% among 360,000; AID 485364; also: % is scaled to controls: 0 for no effect and ±100 for the full control effect; nearly all actives have a fitted effect of over 60% in size
#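 First, TGR (20 nM dispensed) and NADPH were mixed with compound. Second, a 15 min room-temperature incubation followed. Third, further NADPH and then DTNB were added to start the reaction. Finally, TNB absorbance was monitored kinetically.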
# SARS PLpro yeast: inhibitors of SARS-CoV papain-like protease in yeast. S. cerevisiae expressing SARS-CoV PLpro, growth rescue. Potency, µM (series often up to 32.9 µM), for inactives: at the top dose activity, positive = growth rescue, most hits filed as activators. hit rate 0.19% among 330,000. AID 485353; calls by dose curve; also: 0% is about no effect; nearly all actives have a fitted effect of over 55% in size
# An asterisk follows results filed as active; u = inconclusive; x = no result given. Sampled rows, rich in hits. Any-hit rate of the full collection: about 12%. Unless noted, calls follow the shape of the dose curve; as a rule, active = well fitted curve in the direction sought with a large enough effect; inconclusive = small, poorly fitted or top-dose-only effect, or another doubt; inactive = no such curve, though single readings can be large; an effect the other way counts as inactive or inconclusive. Potency is read from the fitted curve at half-maximal effect.
SMILES,Pf growth 48h,Pf growth 96h,Sm TGR inh,SARS PLpro yeast
CN(C)C(=O)/C(=C\c1ccc(-c2cccc([N+](=O)[O-])c2)o1)NC(=O)c1ccccc1,u,-20%,2%,-4%
O=C(CSc1ccc(-c2ccco2)nn1)Nc1ccccc1,31%,-18%,7.1µM*,-1%
O=C(NCc1ccco1)c1ccc2[nH]c(=O)c(=O)[nH]c2c1,21%,41%,-31%,11%
COc1cc(OC)c(N(C)C(=O)c2cc3c(s2)-c2ccccc2OC3)cc1Cl,x,x,4%,x
Cc1ccc(NC(=O)CN(C)S(=O)(=O)c2cnc[nH]2)c(C)c1,51%,u,11%,-5%
COc1ccc(NC(=O)CCl)cn1,8.3µM*,10µM*,14µM*,13%
CC1CCCN(C(=O)c2ccc3c(=O)n(Cc4ccc5c(c4)OCO5)c(=S)[nH]c3c2)C1 (stereo not drawn),-29%,7.4µM*,2%,4%
COc1cc2c(cc1OC)CN(Cc1cc(=O)oc3c(C)c(C)ccc13)CC2,-27%,13µM*,0%,7%
Cc1nc2c(c(=O)c3ccccc3n2C)c(=O)n1C1CCCCCC1,-4%,38%,1%,1%
COc1cc2c(cc1OC)n(Cc1ccc([N+](=O)[O-])cc1)c(=O)n1nc(-c3ccccc3)nc21,x,x,4%,x
CN(C)C(CNc1ncccn1)c1ccccc1 (stereo not drawn),14%,23%,7%,1%
O=C(COC(=O)c1ccc(O)cc1)Nc1cc(S(=O)(=O)N2CCOCC2)ccc1Cl,u,4.7µM*,-6%,1%
CN1C/C(=C\c2ccc(N3CCOCC3)cc2)C(=O)/C(=C/c2ccc(N3CCOCC3)cc2)C1,u,65%,u,10µM*
O=C(N/N=C\c1cc(Cl)ccc1O)c1ccc(S(=O)(=O)N2CCCCC2)cc1,2.6µM*,2.9µM*,0%,u
COc1cc([N+](=O)[O-])ccc1NC(=O)N1CCN(c2cc(-c3noc(C)n3)ccc2C)CC1,x,x,6%,x
CC1(C)Cc2cccc(OCC(=O)N3CCN(c4ccc(F)cc4)CC3)c2O1,12µM*,u,0%,1%
Cc1ccc(S(=O)(=O)Cn2nnnc2C(CC(C)C)N2CCN(c3ccccc3)CC2)cc1 (stereo not drawn),7.4µM*,33%,1%,-13%
CCCCOc1ccc(Cc2c(Cl)nc(SC)nc2N2CCOCC2)cc1,13µM*,45%,1%,-40%
COc1ccc(C(=O)CSc2ccc(-c3ccco3)nn2)cc1,-7%,u,32µM*,-35%
O=C(NC1C2CC3CC(C2)CC1C3)C1CC1 (stereo not drawn),7.4µM*,27%,11%,-11%
COc1ccc(-c2nc(C)ncc2-c2ccc(Cl)cc2)c(O)c1,4.7µM*,3.7µM*,6%,3%
CN1CCN(CCC=C2c3ccccc3Sc3ccc(S(=O)(=O)N(C)C)cc32)CC1,12µM*,11µM*,-20%,x
CC(C)c1nc(SCC(=O)Nc2nc3c(s2)CCCC3)c2ccccc2n1,u,u,-1%,-11%
CCCCNC(=O)c1ccc(N2CCOCC2)c(NS(=O)(=O)c2ccc(OC)cc2)c1,7.4µM*,49%,-6%,7%
CC(C)NC(=O)c1cc(-c2ccco2)nn1-c1ccc(Cl)cc1,u,u,2.8µM*,-2%
SMILES,Pf growth 48h,Pf growth 96h,Sm TGR inh,SARS PLpro yeast
CCOc1ccc(NC(=O)c2ccc(F)c(S(=O)(=O)N(CC)Cc3ccccc3)c2)cc1,x,x,6%,x
CN1C[C@H](C(=O)N[C@]2(C)O[C@@]3(O)[C@@H]4CCCN4C(=O)[C@H](Cc4ccccc4)N3C2=O)CC2c3cccc4[nH]cc(c34)C[C@H]21 (stereo partly drawn),1.9µM*,1.3µM*,-24%,x
Cc1ccc(S(=O)(=O)N(CC(=O)N2CCC(C)CC2)c2ccccc2)cc1,12µM*,29%,-31%,-1%
COc1cccc(CC(NC(C)=O)C(=O)NC2CCN(C(=O)c3ccncc3)CC2)c1OC (stereo not drawn),7%,1%,-15%,5%
CCCN(CCC)C(=O)Cn1c(=O)n(CCCCCC(=O)NCc2ccc3c(c2)OCO3)c(=O)c2sccc21,x,x,-3%,x
O=C(Cn1c(SCCOc2ccccc2)nc2ccccc21)N1CCOCC1,x,x,0%,x
O=C1NC(=O)/C(=C\c2ccc(N3CCOCC3)o2)N1,7.4µM*,u,8.9µM*,1%
CCc1ccc(OC(=O)CSc2nnc(-c3ccc(OC)c(OC)c3)o2)cc1,x,x,-11%,x
O=C(Nc1ccc(Cl)cc1C(=O)NCC1CCCO1)c1ccco1 (stereo not drawn),-20%,x,-16%,x
COc1ccccc1Cn1ccn(CC(=O)Nc2c(C)cc(C)cc2C)c(=O)c1=O,x,x,1%,x
O=C(COc1ccccc1Cl)Nc1ccc(Cl)cn1,188%,10µM*,0%,2%
CCCc1sc(N/N=C/c2ccccn2)nc1-c1ccc(F)cc1,2.6µM*,31%,-6%,-32%
CCC(=O)c1ccc(OCC(=O)N2CCN(S(=O)(=O)c3ccc(Cl)s3)CC2)cc1,u,10µM*,-19%,4%
Cc1cccc(CN2C(=O)c3ccccc3Sc3ccc(C(=O)NC4CCCCC4)cc32)c1,x,x,9%,x
COCCc1ncc(CN2CCCCC2C(=O)Nc2ccc(Oc3ccccc3)nc2)cn1 (stereo not drawn),-16%,-22%,-24%,14%
NC(=O)NCCc1ccccc1,31%,34%,-1%,4%
O=C(O)c1cccc(NC(=S)NC(=O)c2cccc(OCc3ccccc3)c2)c1,5%,43%,25µM*,0%
COc1ccc2oc(C(=O)OCC(=O)N(C)C3CCS(=O)(=O)C3)c(C)c2c1 (stereo not drawn),20%,35%,-1%,-11%
COc1cccc(C(=O)NC(=S)Nc2ccc(Cl)c(C(=O)O)c2)c1,132%,141%,32µM*,x
O=C(CN(Cc1ccccc1F)S(=O)(=O)c1ccc(Cl)cc1)NCCC1=CCCCC1,u,12µM*,-1%,-1%
CCOC(=O)c1[nH]c(C)c(C(=O)OCC(=O)N(Cc2ccccc2)C(C)C)c1C,u,u,0%,0%
COc1ccccc1Nc1nc(NCCC(C)C)nc(N)c1[N+](=O)[O-],3.7µM*,u,29%,0%
Cc1ccc(N(CC(O)Cn2c3ccccc3c3ccccc32)S(C)(=O)=O)c(C)c1 (stereo not drawn),4.7µM*,x,-3%,-20%
O=C(O)COc1ccc2c(c1)O/C(=C\c1ccco1)C2=O,3%,47%,22µM*,2%
CCC(CC)C(=O)Nc1c(C(=O)N2CCN(c3ccccc3F)CC2)oc2ccccc12,x,x,-9%,x
CN(C)c1ccc(-[n+]2c(-c3ccccc3)cc(-c3ccccc3)cc2-c2ccccc2)cc1,u,u,x,-4%
Cc1ccc(S(=O)(=O)C(CNC(=O)C(=O)NCc2ccc(Cl)cc2)c2cccs2)cc1 (stereo not drawn),x,x,22µM*,x
